# Assay outcomes: PubChem, National Center for Advancing Translational Sciences (NCATS)
# Most compounds without a hit are left out; they make up all but 12% or so of the library.
# G9a inh = blocks human histone lysine methyltransferase G9a; Q96KQ7; G9a H3K9 monomethylation, AlphaScreen, 2 h; Potency, µM (titrated, usually from 102 µM), inactives show at the highest dose activity, negative = inhibition, hits mostly inhibitors; 350,000 tested, 8.8% active; AID 504332; further: on the % scale 0 is the no-effect control and ±100 the full control effect; nearly all actives have a fitted effect of over 75% in size
#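 AlphaScreen detection with an anti-monomethyl H3K9 antibody quantified product after a 2 h room-temperature reaction containing 500 nM biotinylated H3K9 peptide, 20 µM SAM and 20 nM enzyme, which had been preincubated 15 min with compound.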
# Sfp PPTase inh = Sfp phosphopantetheinyl transferase inhibition; Biochemical Sfp PPTase activity, qHTS; 310,000 tested, 3.5% active; Potency, µM, for inactives: largest response in the series, negative = inhibition, actives largely listed as inhibitors;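 further: the enzyme is Sfp with the accession as filed and its product quenches rhodamine fluorescence; 0% = enzyme reaction without inhibitor and -100% = no enzyme wells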
#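 Fluorescence-quenching assay with 15 nM Sfp, 5 uM rhodamine-CoA and 12.5 uM BHQ-2-labelled ybbR peptide in pH 7.6 Hepes/MgCl2 buffer. Enzyme was pre-incubated with compound for 15 min at room temperature. Rate was taken from the 30-min fluorescence change (525/598 nm).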
# HP1b chromo inh = HP1-beta chromodomain-methylated histone interaction inhibition; P83916; AlphaScreen HP1-beta / biotin-H3K9me3 peptide binding; Potency, µM (doses to about 114 µM), without a hit: at the top dose activity change, negative = inhibition, usual class: inhibitors; 390,000 tested, 0.56% active; further: nearly all actives have a fitted effect of over 70% in size
#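 Compound inhibition of the preformed complex between 50 nM HP1-beta and 50 nM biotinylated H3K9me3 peptide was read by AlphaScreen. Buffer was PBS pH 7.4 with 0.01% Tween-20. Incubations ran 30 min at room temperature, with 10 ug/mL donor/acceptor beads.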
# PLK1 PBD inh = inhibitors of human PLK1 polo-box domain binding. P53350. Plk1 PBD binding of FITC phosphopeptide, fluorescence polarization. Potency, µM, inactives show max response, negative = inhibition, hits mostly inhibitors. 360,000 tested, 2.8% active. AID 720504; further: series mostly up to about 57 µM; on the % scale 0 is the no-effect control and ±100 the full control effect; nearly all actives have a fitted effect of over 65% in size
# BAZ2B inh = inhibitors of human BAZ2B bromodomain. Potency, µM (top dose mostly 114 µM), for inactives: at the top dose activity change, negative = inhibition, usual class: inhibitors. AID 504333. 360,000 tested, 4.4% active. AlphaScreen BAZ2B-H3K14Ac peptide displacement; further: on the % scale 0 is the no-effect control and ±100 the full control effect; nearly all actives have a fitted effect of over 60% in size
#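 AlphaScreen displacement: compounds (up to 110uM) incubated 30 min at room temperature with a preformed 50 nM BAZ2B/50 nM biotinylated H3K14Ac peptide complex in PBS pH 7.4 with Tween-20. Donor and acceptor beads at 10 ug/mL final added, 20 min light-protected before reading.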
# JMJD2A Tudor = blocks the human JMJD2A Tudor domain. O75164. AlphaScreen JMJD2A-Tudor / H3K4me3 peptide binding. Potency, µM (titrated, usually from 114 µM), for inactives: at the highest dose activity change, negative = inhibition, actives largely listed as inhibitors. 390,000 tested, 4.4% active. AID 504339; further: on the % scale 0 is the no-effect control and ±100 the full control effect; nearly all actives have a fitted effect of over 50% in size
# Target sequence (O75164 whole entry, looked up, the tested form may be a part): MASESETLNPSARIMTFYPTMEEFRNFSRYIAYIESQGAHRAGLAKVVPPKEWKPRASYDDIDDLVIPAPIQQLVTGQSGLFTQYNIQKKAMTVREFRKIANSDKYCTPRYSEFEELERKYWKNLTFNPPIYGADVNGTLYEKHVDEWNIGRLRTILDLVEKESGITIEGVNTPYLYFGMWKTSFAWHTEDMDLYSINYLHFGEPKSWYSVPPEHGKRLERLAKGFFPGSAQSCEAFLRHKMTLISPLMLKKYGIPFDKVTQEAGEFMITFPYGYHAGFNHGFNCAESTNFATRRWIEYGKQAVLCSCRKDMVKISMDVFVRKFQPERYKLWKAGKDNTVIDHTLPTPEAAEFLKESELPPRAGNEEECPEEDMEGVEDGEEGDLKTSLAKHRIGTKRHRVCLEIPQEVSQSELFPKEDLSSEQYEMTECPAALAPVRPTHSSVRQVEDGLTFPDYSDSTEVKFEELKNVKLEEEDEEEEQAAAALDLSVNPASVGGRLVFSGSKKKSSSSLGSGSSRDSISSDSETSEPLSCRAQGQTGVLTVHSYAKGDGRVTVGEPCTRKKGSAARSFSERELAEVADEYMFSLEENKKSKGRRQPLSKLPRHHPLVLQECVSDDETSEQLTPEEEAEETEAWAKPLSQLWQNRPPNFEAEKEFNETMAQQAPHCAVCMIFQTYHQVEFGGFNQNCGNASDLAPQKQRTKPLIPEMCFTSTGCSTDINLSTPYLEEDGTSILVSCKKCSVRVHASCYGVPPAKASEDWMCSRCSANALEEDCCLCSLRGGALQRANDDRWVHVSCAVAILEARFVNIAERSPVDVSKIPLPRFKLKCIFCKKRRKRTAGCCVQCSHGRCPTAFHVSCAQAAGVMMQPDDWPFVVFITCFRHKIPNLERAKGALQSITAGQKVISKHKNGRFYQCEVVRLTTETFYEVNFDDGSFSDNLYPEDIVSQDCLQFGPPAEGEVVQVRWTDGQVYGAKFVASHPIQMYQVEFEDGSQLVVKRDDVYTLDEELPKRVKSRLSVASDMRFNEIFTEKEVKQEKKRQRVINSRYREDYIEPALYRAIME
# An asterisk follows results filed as active; u = inconclusive; x = no result given; [ ] = remark or other dose. The call rests on the fitted dose curve; in most records, active means well fitted curve in the direction sought with a large enough effect; inconclusive means small, poorly fitted or top-dose-only effect, or another doubt; inactive means no such curve, though single readings can be large; an effect the other way counts as inactive or inconclusive. Potency means the concentration at half of the fitted maximal effect.
SMILES,G9a inh,Sfp PPTase inh,HP1b chromo inh,PLK1 PBD inh,BAZ2B inh,JMJD2A Tudor
COc1cc(N2CCCC2)c(OC)cc1/C=C(/C#N)c1ccc(F)cc1,1.6µM*,u,40µM*,7%,16µM*,32µM*
CCOC(=O)C1CCN(Cc2cccc(Oc3ccccc3)c2)CC1,7.1µM*,-24%,-19%,-1%,56µM*,22µM*
CCNc1nc(NCC)nc(N(CC)C(N)=S)n1,1.8µM*,-30%,-4%,u,-24%,-10%
COc1ccc(C(=O)C2CCCN(C(=O)c3ccc(C(C)=O)s3)C2)c(C)c1 (stereo not given),16%[12.7 µM],1%,3%,30µM*,-6%,-36%
CCOc1cccc(C2C=C(c3ccc4c(c3)OCO4)NC(c3ccccc3F)N2)c1O (stereo not given),x,x,2%[57 µM],x,x,u
CN(C)S(=O)(=O)c1ccc(/C(O)=C2/C(=O)C(=O)N(Cc3cccnc3)C2c2ccncc2)cc1 (stereo not given),16µM*,-19%,20%,-10%,-4%,-23%
COc1ccc(Nc2nnc(SCC(=O)N3CCCC3)s2)cc1,35µM*,6%,37%,-17%,-6%,5%
O=c1c2c(-c3ccc(Cl)cc3)csc2ncn1/N=C/c1cccc([N+](=O)[O-])c1O,40µM*,-6%,-17%,u,50µM*,40µM*
CCCN1CCCc2cc(CN)ccc21,8.9µM*,u,u,19µM*,45µM*,4µM*
O=C(CNc1ccc2ccccc2c1)N/N=C/c1ccc(C(=O)O)cc1,u,-3%,21%,-1%,u,-19%
Cc1ccn2cc(-c3cccc(NC(=O)C(C)C)c3)nc2c1,-22%,17%,15%,21µM*,-19%,u
C1CCN2CC3CC(CN4CCCC[C@@H]34)C2C1 (stereo not given in full),x,-18%,x,x,x,x
CC1Cc2cc(S(=O)(=O)N3CCC(C(=O)Nc4ccccn4)CC3)ccc2N1C(=O)C1CCC1 (stereo not given),13%,8%,21%,-4%,-21%,-16%
Cc1cccc(Nc2c([N+](=O)[O-])cc(C(=O)N3CC(=O)Nc4ccccc43)cc2[N+](=O)[O-])c1,11µM*,16%,-16%,-17%,u,u
Cc1ccccc1OCCn1c(CCNC(=O)C2CCCCC2)nc2ccccc21,5%[59 µM],x,21%[57 µM],x,-2%,-26%[57.1 µM]
O=C(O)C1Sc2[nH]c(=O)sc2C2c3ccc(O)cc3OC(=O)C12 (stereo not given),40µM*,u,u,30µM*,-38%,-30%
Cc1nc2c3cccnc3nn2c(C)c1CCC(=O)NCc1ccccc1Cl,7%[59 µM],x,34%,x,-12%,-12%
O=C(Nc1ccc(N2CCCC2)c(Cl)c1)c1ccc(Br)o1,14µM*,79µM*,3%,-12%,u,u
CCn1c2c(c3cc(Cl)ccc31)CCCC2=O,86%,3%,140%,4%,73%,70%
CCOC(=O)N1CCc2c(sc(NC(=O)Cc3ccccc3)c2C(=O)c2ccc(OC)cc2)C1,u,-12%,7%,1%,-35%,-31%
CCOC(=O)c1nnc(-c2ccccc2)nc1Sc1ccccc1Cl,-6%,79µM*,7%,-23%,-7%,u
Cn1c(/N=C/c2ccc3c(c2)OCO3)nc2ccccc21,-4%,3%,-4%,-1%,-3%,-23%
O=C(NC(=S)NNC(=O)[C@H]1C[C@@H]1c1ccccc1)c1cccc(F)c1,16µM*,32µM*,2%,-4%,1%,-10%
COC(CN(C(=O)CCl)C(C(=O)NC1CCCC(C)C1C)c1ccc(C)cc1)OC (stereo not given),50µM*,4%,21%,-6%,-14%,-25%
Cc1cc(NCc2ccccn2)nc2ccccc12,12%,-11%,46%,-9%,-4%,-20%
SMILES,G9a inh,Sfp PPTase inh,HP1b chromo inh,PLK1 PBD inh,BAZ2B inh,JMJD2A Tudor
COc1cc2c(cc1[N+](=O)[O-])-c1ccc([N+](=O)[O-])cc1C2=NO,x,x,x,-11%,x,x
O=C(CCN1C(=O)/C(=C/c2ccccc2Cl)SC1=S)Nc1ccccc1C(=O)O,25%[2.33 µM],1%,-10%,24µM*,35µM*,u
COc1ccc(N2Cc3cccc(C(=O)Nc4cccc(F)c4)c3C2=O)cc1,-31%[59 µM],x,-26%,x,x,20µM*
COc1cccc2cc(-c3nc(-c4ccccc4)c(C)s3)c(=O)oc12,x,x,28%[57 µM],x,x,2%[57.1 µM]
Cc1ccc(-n2nc(C)c3c2OC(N)=C(C#N)C3c2ccccc2F)cc1 (stereo not given),-6%[0.0925 µM],-3%,-16%,u,u,u
O=C(c1cc(-c2ccc(Cl)cc2)on1)N1CCCCCC1,-13%[59 µM],8%,5%,27µM*,2%,25µM*
CN(C)c1ccc(C2CC(c3cccc(NS(C)(=O)=O)c3)=NN2C(=O)c2ccccc2)cc1 (stereo not given),x,-3%,u,-24%,20µM*,-25%[11.4 µM]
CSc1nnc(N2C(=O)C(O)=C(C(=O)c3ccco3)C2c2cccc(Cl)c2)s1 (stereo not given),x,6.3µM*,33%,u,79µM*,u
COc1ccccc1OCCCCN1CCCCC1,25%,9%,10%,-5%,-35%,-9%
CCOC(=O)N1CCN(C(=O)CCc2nc3sc4c(c3c(=O)[nH]2)CCCC4)CC1,17%,12%,25%,5%,-3%,-1%
O=C(COC(=O)c1cnc(Cl)c(Cl)c1)NCc1cccs1,25%[0.0925 µM],19%,-3%,u,4%,22µM*
COc1ccc(C(=O)NCc2nnc(SCC(=O)c3ccc(F)cc3)n2C)cc1OC,-2%[0.501 µM],x,13%,-15%,9%,-3%
CC[C@H]1C(c2cccc(Cl)c2)=NN(c2ccccc2)[C@@H]1CO,27%,17%,x,x,x,x
O=C(O)c1ccc(COc2ccccc2/C=C2\NC(=O)N(Cc3ccccc3)C2=O)cc1,u,9%,u,19µM*,-28%,25µM*
CCc1nc2c(OCc3cc(Cl)cc(Cl)c3)cccn2c1N(C)C(=O)c1ccc(C)cc1,x,x,x,-12%,x,x
C[C@H](N)c1nnc(SCc2c(Cl)cccc2Cl)o1,u,u,22%,-8%,u,-4%
CC1=NN(c2cc(Cl)c(S(=O)(=O)O)cc2Cl)C(=O)C1,x,x,14%[57 µM],0%,x,89µM*
COC(=O)c1ccccc1NC(=O)c1ccc(F)cc1F,x,x,x,x,x,-3%
O=C(O)c1cccn2c(=O)c3ccccc3nc12,u,7%,6%,-3%,u,79µM*
N#Cc1ccccc1NC(=O)c1cc2c(=O)n3ccccc3nc2s1,-36%[59 µM],x,14%,x,-5%,-3%
